Compounds with a hit are over-represented: about 1.5% of the library has one in this group of screens.
IDE cell inh: inhibits human insulin-degrading enzyme in HEK cells. P14735. FAbetaB cleavage, fluorescence polarization. inhibition, % at 5.59 µM. 320,000 tested, 0.41% active;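 active means percent inhibition above the average of all tested compounds plus 3 SD, set per screening campaign, cut at about 16% in these data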;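 further: IDE supplied by intact live HEK cells; FP after avidin binding of uncleaved biotin substrate so inhibition keeps polarization high; 0% = DMSO wells and 100% = 60 µM reference IDE inhibitor Ii1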
TPT1 inhibitor: inhibitors of Candida albicans tRNA 2'-phosphotransferase TPT1. recombinant caTPT1, FP RNA substrate dephosphorylation. inhibition, % at 5 µM. 300,000 tested, 0.81% active. AID 1962;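 active means inhibition above the mean of all tested compounds plus 3 SD, set per screening campaign, cut at about 24% in these data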;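 further: plate controls were DMSO alone for no effect and ferristatin control at 100 nM for full effect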
Cardiac RTF inh: cardiac RTF calcium desensitization | IANBD-labeled cardiac RTF, Ca2+ fluorescence | inhibition, % at 7.15 µM | P19429+P45379 | AID 493244 | 340,000 tested, 0.12% active;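 active means inhibition above the mean inhibition of all tested compounds plus 3 SD, cut at about 17% in these data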;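 further: assay run at fixed EC70 calcium of 1.6 mM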
RTF Ca sens act: increases calcium sensitivity of human cardiac regulated thin filaments | IANBD-labeled TnC RTF fluorescence at EC20 calcium; 0% EC20 calcium, 100% full calcium | 340,000 tested, 0.24% active | activation, % at 7.2 µM;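 active means activation above the mean over all tested compounds plus 3 SD, cut at about 30% in these data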;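 further: rise in fluorescence read as greater calcium sensitivity of cardiac thin filaments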
IDE cell activ: activators of human insulin-degrading enzyme in cells. P14735. HEK cells, FAbeta-B cleavage, fluorescence polarization; 0% vehicle, 100% cell-free pure enzyme wells. activation, % at 5.96 µM. 340,000 tested, 0.073% active;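 active means activation above the mean of all tested compounds plus 3 SD, set per screening campaign, cut at about 17% in these data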
CRFR2-BP ag: agonists of human CRF-binding protein/CRF-R2 receptor complex; activation, % at 13.2 µM; 350,000 tested, 0.46% active; HEK293 CRF-R2/CRF-BP, calcium dye fluorescence (FLIPR); percent of saturating CRF peptide response;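 active means activation of at least 50%, plus an integration ratio under a set limit after plate pattern correction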;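 further: plate controls were neutral control wells without compound for no effect and CRF at EC100 for full effect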
caTPT1 confirm: TPT1 (C. albicans) inhibition, confirmation; inhibition, % at 5 µM; AID 2149; 2,400 tested, 74% active; shares compounds with TPT1 inhibitor; recombinant caTPT1, fluorescence polarization, RNase T1 coupled;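 active means inhibition above the primary screen limit, the mean inhibition of all tested compounds plus 3 SD, cut at about 25% in these data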
RNase T1 inh: blocks Aspergillus oryzae RNase T1, a TPT1 counter-screen | RNase T1 cleavage, fluorescence polarization, 1536-well | inhibition, % at 5 µM | shares compounds with TPT1 inhibitor | 2,400 tested, 83% active;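 active means inhibition above the solvent-only control well mean plus 3 SD, limit set per screening run, cut at about 23% in these data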;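 further: plate controls were DMSO wells with enzyme for no effect and wells without RNase T1 for full effect; inhibitors block cleavage so intact labeled substrate keeps polarization high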
Target sequence (P00651 whole entry, looked up): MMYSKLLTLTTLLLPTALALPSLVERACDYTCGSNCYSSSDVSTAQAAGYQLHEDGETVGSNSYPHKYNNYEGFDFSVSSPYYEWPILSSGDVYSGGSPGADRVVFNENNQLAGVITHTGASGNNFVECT
Active calls of the source: *; nt = no result given.

SMILES	IDE cell inh	TPT1 inhibitor	Cardiac RTF inh	RTF Ca sens act	IDE cell activ	CRFR2-BP ag	caTPT1 confirm	RNase T1 inh
O=C(CCCN1C(=O)/C(=C\c2ccco2)SC1=S)Nc1ccc(O)cc1C(=O)O	9	27*	10	-15	3	0	10	18
O=C(Nc1ccc(N2C(=O)CCC2=O)cc1Cl)c1cccs1	4	-1	0	2	1	17	nt	nt
COCCNC(=S)N/N=C/c1ccc(-c2ccc([N+](=O)[O-])cc2)o1	0	47*	-26	12	-4	70*	50*	63*
N#C/C(=C\c1ccccc1[N+](=O)[O-])C(=O)NCc1ccccc1	9	10	-4	4	-6	23	nt	nt
Oc1cccc(Nc2nc(O)c(/C=C3\C=Nc4ccccc43)s2)c1	11	77*	-55	27	-66	15	130*	130*
CC(CC1C(C#N)=C(N)SC(N)=C1C#N)c1ccccc1 (stereo not given)	6	60*	-25	14	-1	44	29*	38*
NC(=O)N/N=C/c1sc(=O)n(-c2ccccc2)c1Cl	1	39*	-2	8	6	-1	47*	66*
COc1ccc(C)cc1NC(=O)CCCN1C(=O)C(c2ccccc2)Oc2cccnc21 (stereo not given)	2	0	-3	-4	2	0	nt	nt
COCCN=c1scc(-c2ccc3c(c2)NC(=O)CO3)n1/N=C(\C)c1ccc(O)cc1	6	27*	-9	-1	-4	2	10	18
COc1ccc(CNC(=O)C/C(C)=N/NC(=O)COc2ccc(C)cc2Br)cc1	-5	-2	-10	3	-1	-2	nt	nt
NS(=O)(=O)c1ccc(-c2ccc(/C=C3\SC(=S)N(C4CCS(=O)(=O)C4)C3=O)o2)cc1 (stereo not given)	20*	109*	-30	21	-58	8	154*	142*
O=C(NC[C@@H]1CCCO1)c1cccc2c1C(=O)c1ccc(N3CCOCC3)cc1S2(=O)=O	3	nt	1	2	3	2	nt	nt
Cc1ccc(S(=O)(=O)N2CCC(=O)N(C(COCc3cccc(C)c3)Cc3ccccc3)CC2)cc1 (stereo not given)	-1	3	-10	2	1	14	nt	nt
CCN1C(=O)[C@H]2[C@@H](c3ccc(-c4cccc(Cl)c4)c(OC)c3)N3CCC[C@@]3(C(=O)OC)[C@H]2C1=O	3	nt	-4	-2	3	12	nt	nt
CN1CCc2c(sc(/N=C/c3cccs3)c2C(N)=O)C1	-2	39*	-16	31*	-7	60*	43*	56*
Cc1ccc(C(=O)Nn2c(O)c(C=C3N=c4ccccc4=N3)sc2=S)cc1	11	6	-2	-1	-7	8	nt	nt
COc1ccc(OC)c(C=Nc2ccccc2-c2nc3ccccc3[nH]2)c1	-1	-5	-13	0	2	0	nt	nt
CCc1ccc(CN(Cc2cccnc2)C(=O)/C=C/c2ccc(OC)cc2)cc1	2	39*	-16	5	2	5	89*	102*
COC(=O)Cc1cn(-c2ncc(C(F)(F)F)cc2Cl)c2ccccc12	-3	-1	-14	-10	-1	-1	nt	nt
Cc1ccc2c(=O)n3c(nc2c1)C(Cc1ccc(O)cc1)NC(=O)c1ccc(Cl)cc1-3 (stereo not given)	2	nt	nt	nt	nt	nt	nt	nt
Cc1ccc(Cl)cc1N1C(=O)CC(Sc2ccccc2N)C1=O (stereo not given)	nt	nt	nt	nt	nt	20	nt	nt
Cc1ccccc1NC(=O)c1c(C)[nH]c(=S)c(C#N)c1-c1ccc(Cl)cc1	8	30*	nt	nt	nt	-1	15	22*
N#C/C(=C/c1ccc(N2CCCCC2)o1)C(=O)Nc1ccc2ccccc2c1	nt	nt	-200	166*	-131	207*	nt	nt
O=c1cc(Cl)[nH]c(=O)n1CCNc1ncc(C(F)(F)F)cc1Cl	5	74*	-9	7	1	4	72*	85*
